# High-throughput results from PubChem BioAssay.
# PfHsp40 yeast = rescue of yeast from PfHsp40 toxicity, primary screen, S. cerevisiae, ATP luminescence; 0.68% of 340,000 active; AID 504582, 2011; growth rescue, % at 12.5 µM; S. cerevisiae expressing PfHsp40, growth rescue; in the data active = growth rescue above about 28%, passing the limit was not always enough;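 note: yeast W303a lacking pdr1 and pdr3 grown in galactose medium; growth measured after three days at 30 °C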
# FadD28 FP inh = inhibitors of FadD28 bisubstrate probe binding, primary screen, biochemical, fluorescence polarization, single point | Mycobacterium tuberculosis FadD28 fatty-acid-AMP ligase | inhibition, % at 12.5 µM | AID 588549, 2011 | 0.22% of 360,000 active; in the data active = inhibition above about 8.5%, passing the limit was not always enough
# PrP 5UTR inh = inhibition of PrP 5' UTR reporter expression; 0.35% of 340,000 active; cell-based PrP 5' UTR mRNA reporter, plate reader; inhibition, % (concentration not given with the values); in the data active = inhibition above about 52%
# BioA inh-1 = M. tuberculosis BioA enzyme inhibitors, primary screen, biochemical, plate reader, single point, HTS | 7,8-diaminopelargonic acid synthase BioA (Mycobacterium tuberculosis) | purified M. tuberculosis BioA enzyme | inhibition, % at 9.99 µM | 0.096% of 360,000 active | AID 602481, 2012; in the data active = inhibition above about 40%
# Yp Topo-I inh = Yersinia pestis topoisomerase I inhibitors, primary screen, biochemical, cleavage product accumulation, plate reader, single point; DNA topoisomerase I (Yersinia pestis CO92); Y. pestis Topo-I cleavage product accumulation; activity, % at 10 µM; 0.064% of 360,000 active; AID 504884, 2011; in the data active = activity above about 50%, passing the limit was not always enough
# BioA inh-2 = Mtb BioA enzyme inhibitors, dose response, biochemical, plate reader, cherry-pick samples, set 03; purified BioA enzyme; max activity, %; shares compounds with BioA inh-1; 310 tested, under 10 active;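 note: top concentration of the dilution series was 10 µM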
# Target sequence (P9WQ81 whole entry, looked up): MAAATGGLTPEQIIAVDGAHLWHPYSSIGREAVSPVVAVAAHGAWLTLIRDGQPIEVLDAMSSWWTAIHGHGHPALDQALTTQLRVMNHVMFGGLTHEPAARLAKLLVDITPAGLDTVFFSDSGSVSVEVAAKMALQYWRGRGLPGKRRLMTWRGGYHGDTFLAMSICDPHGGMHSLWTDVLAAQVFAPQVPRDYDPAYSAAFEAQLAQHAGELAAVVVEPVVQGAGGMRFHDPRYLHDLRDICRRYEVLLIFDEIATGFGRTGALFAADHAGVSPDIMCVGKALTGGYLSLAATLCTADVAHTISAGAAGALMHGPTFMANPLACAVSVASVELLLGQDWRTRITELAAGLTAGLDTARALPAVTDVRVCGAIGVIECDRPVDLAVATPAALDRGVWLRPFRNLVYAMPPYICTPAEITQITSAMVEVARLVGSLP
# HepG2 tox 2 = cytotoxicity in HepG2 cells, dose response, cytotoxicity control, cell-based, plate reader, cherry-pick, two tests | shares compounds with BioA inh-1 | max activity, % | 310 tested, under 10 active
# NIH3T3 tox 5 = cytotoxicity in NIH3T3 fibroblasts, dose response, cytotoxicity control, cell-based, plate reader, cherry-pick, two tests; activity change, negative = cytotoxicity, % at 26 µM; shares compounds with BioA inh-1; AID 651900, 2012; 310 tested, under 10 active
# A number is an active result; n = inactive; x = no result given. Rows were chosen to be rich in hits. Some 1.1% of all compounds tested hit in one or more screens of this group. Unless noted, the rule behind the calls is not given here.
SMILES,PfHsp40 yeast,FadD28 FP inh,PrP 5UTR inh,BioA inh-1,Yp Topo-I inh,BioA inh-2,HepG2 tox 2,NIH3T3 tox 5
NC(=O)c1ccc(Oc2cccc3cccnc23)c([N+](=O)[O-])c1,n,n,n,42,n,n,n,n
CC(=O)c1ccc(N2CCN(C(=O)c3ccc4c(c3)OCO4)CC2)cc1,n,n,n,91,n,n,n,n
O=C(NCc1ccccc1)c1cccc(COc2cc(Cl)ccc2Cl)c1,n,n,n,n,n,x,x,x
O=C(COC(=O)c1ccc(S(=O)(=O)N2CCCC2)cc1)Nc1ccccc1,n,n,n,n,n,x,x,x
Cc1cc(C)c(NC(=O)COC(=O)c2cccc3c2C(=O)c2ccccc2C3=O)c(C)c1,n,n,n,x,n,x,x,x
COc1ccc(NC(=O)N[C@H]2C=C[C@@H](CC(=O)NC3CCC3)O[C@H]2CO)cc1,x,x,x,n,x,x,x,x
O=C(Cc1ccccc1)N1CC[C@@H]2[C@H](CO)Nc3ccc(Br)cc3[C@@H]21,x,x,x,44,x,n,n,n
COc1ccc(NC(=O)Nc2ccc3c(c2)C(=O)N([C@H](C)CO)C[C@H](C)[C@H](CN(C)C(=O)Nc2ccc(F)cc2)O3)cc1,x,x,x,n,x,x,x,x
Clc1ccc(C2=Nc3cc(Cl)ccc3OC2)cc1,n,n,n,x,n,x,x,x
O=C(c1ccc(S(=O)(=O)Nc2ccccc2F)cc1)N1CCN(c2ccccc2O)CC1,n,n,n,66.6,n,n,n,n
COCCOC(=O)N1C(=O)[C@@]2(c3ccccc31)[C@H](c1ccc(OCCO)cc1)N1[C@H](c3ccccc3)[C@H](c3ccccc3)OC(=O)[C@H]1[C@@H]2C(=O)N1CCN(c2ncccn2)CC1,x,x,x,n,x,x,x,x
C[C@H](CO)N1C[C@H](C)[C@@H](CN(C)C(=O)Nc2ccc3c(c2)OCO3)OCc2cn(nn2)CCCC1=O,x,x,x,n,x,x,x,x
CCCCCCCC(=O)OCC(O)CO (configuration not stated),n,n,n,n,n,x,x,x
O=C(CSc1nc2c(c(=O)n1-c1ccccc1)SCC2)N1CCOCC1,n,n,n,88,n,n,n,n
COC(=O)N(C)c1nc2ccccc2s1,n,n,n,n,n,x,x,x
CC(=O)c1ccc(NC(=O)COC(=O)Cc2ccsc2)cc1,n,n,n,47,n,n,n,n
